Assay outcomes from PubChem BioAssay.
This is a sample that favours compounds with a hit; in the whole collection about 10% have one here.
Pf growth 48h: inhibits P. falciparum growth in the first generation, 48 h; AID 504832; P. falciparum luciferase growth in erythrocytes, 48 h; Potency, µM (doses to about 28.7 µM), for the others: top-dose activity change, negative = inhibition, usual class: inhibitors; actives 5.9% (n = 310,000); note: % is set by controls: 0 for no effect and ±100 for the full control effect
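Erythrocytes infected with P. falciparum carrying an integrated firefly luciferase reporter (2% hematocrit, 0.1% parasitemia final) were exposed to compounds in RPMI 1640 with 0.5% Albumax at 37 C, 5% CO2. Growth inhibition was scored as reduced luminescence.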
SARS PLpro yeast: blocks SARS-CoV papain-like protease in a yeast assay | actives 0.19% (n = 330,000) | Potency, µM (titrated, usually from 32.9 µM), inactives show at the highest dose activity, positive = growth rescue, most hits filed as activators | S. cerevisiae expressing SARS-CoV PLpro, growth rescue | AID 485353; calls by dose curve; note: 0% is about no effect; nearly all actives have a fitted effect of over 55% in size
NS1 function inh: influenza NS1 inhibition. Potency, µM (highest dose often 46.1 µM), without a hit: at the top dose activity, positive = more growth. actives 0.4% (n = 270,000); calls by dose curve; note: actives are rising curves; nearly all actives have a fitted effect of over 50% in size
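S. cerevisiae expressing influenza A NS1, grown in glucose, washed, then diluted 1:100 into pH 6.0 -URA galactose medium with 23 nl compound. Growth recovery read as OD600; NS1-free strain serves as control.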
Pf growth 96h: P. falciparum growth inhibition at 96 hours. P. falciparum luciferase reporter growth, 96 h. Potency, µM (series often up to 28.7 µM), for the others: top-dose activity change, negative = inhibition, actives largely listed as inhibitors. actives 6.9% (n = 320,000); note: % is set by controls: 0 for no effect and ±100 for the full control effect
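Delayed-death screen, second-generation endpoint: infected erythrocytes, 2% hematocrit, 0.05% parasitemia final; 96 hours at 37 C, 5% CO2; luciferase detection reagent; luminescence decrease equals reduced growth.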
Starred values were filed as active, the others as inactive; ? = inconclusive; · = not tested or not shown; [ ] = another dose, or the depositor's remark. Unless noted, calls come from the whole dose curve; as a rule, active = well fitted inhibition curve with a large enough effect; inconclusive = small, poorly fitted or top-dose-only effect, or another doubt; inactive = no such curve, though single readings can be large or run the other way. Potency is the fitted concentration of half-maximal effect.

SMILES	Pf growth 48h	SARS PLpro yeast	NS1 function inh	Pf growth 96h
O=C(N=C1SC2CS(=O)(=O)CC2N1c1ccccc1)C1CCCCC1 (stereo not drawn)	13%	5%	3%	32%
CCOC(=O)c1c(C)[nH]c(C(=O)OCC(=O)Nc2sccc2C(N)=O)c1C	4.7µM*	0%	·	?
N=c1oc2c3c4c(cc2cc1C(=O)Nc1ccccc1)CCCN4CCC3	·	-6%	?	13µM*
O=C(NCC1CCCO1)c1cc2c([nH]c3ccccc32)c(-c2cccc(Br)c2)n1 (stereo not drawn)	?	-16%	-21%	3.7µM*
COc1ccc(CCNS(=O)(=O)c2cc3c4c(c2)C(C)C(=O)N4CCC3)cc1OC (stereo not drawn)	0%	0%	14%	?
COC(=O)c1cc(S(=O)(=O)N2CCN(c3cccc(C)c3C)CC2)c[nH]1	?	-10%	-14%	-14%
N#CC1=C(N)C(C#N)(C#N)[C@H](c2ccncc2)[C@H]2CN(C(=O)OCc3ccccc3)CC=C12	10µM*	-10%	19%	?
Clc1cccc(-c2cc3nc4c(c(N5CCN(c6cnccn6)CC5)n3n2)CCCC4)c1	2.1µM*	-1%	8%	-20%
COc1ccc(C(=O)Nc2cc(C(F)(F)F)ccc2-n2cncn2)cc1	·	7%	-7%	?
Cn1cc(Cl)c(C(=O)OCC(=O)c2ccccc2)n1	30%	0%	0%	13µM*
COC(=O)c1ccc(OCC(O)CN(CC(C)C)CC(C)C)cc1 (stereo not drawn)	13µM*	4%	-7%	?
CCN1N=C(C)C=C(c2ccccc2)n2c1nc1ccccc12	4%	0%	-7%	6%
COc1ccc(C(=O)NCc2cccs2)cc1S(=O)(=O)N1CCOCC1	?	0%	·	4.1µM*
CN1CCN(CCCNc2nc3ccccc3c3nc(-c4ccccc4)nn23)CC1	·	·	-3%	·
Cc1ccc(-n2nc3c(c2NC(=O)c2cccs2)CS(=O)(=O)C3)c(C)c1	22%	26%	18%	0.59µM*
CCc1ccc(C(=O)c2cn(CC(=O)Nc3cccc(OC)c3)c3ccc(OC)cc3c2=O)cc1	12µM*	6%	·	2.9µM*
O=C1[C@H]2[C@@H](c3ccc(Cl)cc3)N3C(=O)N(c4cccc(F)c4)C(=O)[C@@]3(Cc3ccc(Cl)cc3)[C@H]2C(=O)N1C1CCCCC1	?	12%	20%	?
COC(=O)C1CCN(C(=O)COC(=O)/C=C/c2ccc(O)c(OC)c2)CC1	·	1%	·	·
Cc1cc(C)c(NC(=O)C2CCCN2CCOC(=O)c2ccccc2)c(C)c1 (stereo not drawn)	6%	-7%	-45%	0%
COc1cccc(CN2CCN(Cc3ccc(O)c(OC)c3)CC2CCO)c1 (stereo not drawn)	5%	0%	5%	10%
CC1CCCN(S(=O)(=O)c2ccc(C(=O)Nc3ccccc3-c3nc4ccccc4[nH]3)cc2)C1 (stereo not drawn)	1.5µM*	-14%	-9%	?
Cc1nn2c(N3CCN(C(=O)c4ccco4)CC3)cc(C(C)(C)C)nc2c1-c1ccccc1	?	-2%	-108%	4.7µM*
O=C(C1=C[C@@H](c2csc3ccccc23)C[C@@H](OCc2ccc(CO)cc2)O1)N1CCOCC1	?	-1%	5%	?
CCOC(=O)c1ccc(NC(=O)CSc2nnc(C3CCCCC3)n2C)cc1	6.6µM*	14%	3%	8.3µM*
Cc1c(NC(=O)/C=C/c2cn(-c3ccccc3)nc2-c2ccc(F)cc2)c(=O)n(-c2ccccc2)n1C	4%	2%	4%	9.3µM*
SMILES	Pf growth 48h	SARS PLpro yeast	NS1 function inh	Pf growth 96h
CCCOc1nc2c(c(=O)n(C)c(=O)n2C)n1Cc1cccc2ccccc12	13µM*	-1%	-122%	·
O=[N+]([O-])c1cc([N+](=O)[O-])c(Oc2cccnc2Br)cc1NN1CCCCC1	20%	1%	-20%	?
O=C(Nc1cc(-c2ccccc2)[nH]n1)c1ccc(Cl)cc1	-9%	0%	1%	-18%
CCN(CC)S(=O)(=O)c1cccc(C(=O)NC(C(=O)Nc2nnc(C)s2)C(C)C)c1 (stereo not drawn)	12µM*	0%	0%	·
CCOC(=O)N1C2=NC(C(=O)OC)=C(C(=O)OC)[C@@H]3N(C)c4ccccc4[C@]23C[C@H]1C(=O)OC	56%	-4%	11%	-11%
CCOc1ccc(C(CCc2ccccc2)NC(=O)c2ccccc2)cc1OCC (stereo not drawn)	4.7µM*	-7%	-2%	·
COc1ccccc1NC(=O)Nc1ccc(Cc2ccncc2)cc1	20%	-1%	-7%	10%
Cc1cccc(NC(=O)c2ccc(N3C(=O)C4C5C=CC(C6CC56)C4C3=O)cc2)c1 (stereo not drawn)	?	0%	12%	43%
Cc1ccccc1CN1CCC(n2nccc2NC(=O)c2cccnc2)CC1	?	0%	0%	9.3µM*
CC1(C)OC(C)(C)/C(=C/Nc2ccccc2)C1=O	-10%	-7%	-3%	-25%
CSc1nc(N)nc2c1ncn2CC(=O)N[C@H](CO)Cc1c[nH]c2ccccc12	·	0%	·	·
CO[C@]12C(COC(N)=O)C3=C(C(=O)C(C)=C(N)C3=O)N1CC1NC12 (stereo partly drawn)	0.24µM*	·	·	0.6µM*
N#CCCN(C(=O)CCl)c1cccc(Cl)c1	?	0%	·	5.2µM*
CC(C)(C)C1CCC(=NNC(=O)CN(c2ccccc2)S(=O)(=O)c2ccccc2[N+](=O)[O-])CC1 (stereo not drawn)	-16%	-6%	?	11%
COc1cccc(NC(=O)C2CCCN(S(=O)(=O)c3cccc4cccnc34)C2)c1 (stereo not drawn)	?	13%	-34%	?
CC(C)(C)c1ccc(Oc2cccc(C3CC(=O)C(C4NCCc5ccccc54)C(=O)C3n3cncn3)c2)cc1 (stereo not drawn)	1.2µM*	5%	19%	14%
Cc1ccc(C(=O)Nc2cccc(C(F)(F)F)c2)cc1NC(=O)c1c[nH]c2cc(C(F)(F)F)ccc2c1=O	·	-5%	·	·
COc1cc(NS(=O)(=O)c2ccc(NC(=S)NC(=O)c3cccs3)cc2)nc(OC)n1	2%	1%	?	-8%
COc1ccc(CCNC(=O)CN(c2cc(C)cc(C)c2)S(=O)(=O)c2c(C)noc2C)cc1OC	?	-4%	-27%	-2%
Cc1oc(-c2ccccc2F)nc1CS(=O)CC(=O)NC1CCCCC1 (stereo not drawn)	0%	-2%	10%	18%
CCOC(=O)c1c(CS(=O)(=O)c2ccccc2)n(C)c2cc(Br)c(O)cc12	-29%	3%	12%	-44%
Cc1cc(C(=O)CN2C(=O)NC(C)(c3cccc(Br)c3)C2=O)c(C)n1Cc1ccco1 (stereo not drawn)	1.5µM*	1%	?	10%
COc1cc(OC)c(NS(=O)(=O)c2ccc3c(c2)NC(=O)CO3)cc1Cl	4%	0%	19%	10µM*
